Compound activity from PubChem.
A selection: hits, their analogues and other compounds. The true share with any hit is near 3.7%.
ERa coact inh = ER-alpha (human) coactivator binding inhibition; TR-FRET ER-alpha LBD / SRC-1 peptide, estradiol-bound; inhibition, % at 25.6 µM; AID 629; P03372; 86,000 compounds, 1.7% hits; in the data active = inhibition above about 50%;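 also: 0% = receptor plus peptide control and 100% = peptide only without receptor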
Target sequence (P03372 whole entry, looked up, the tested form may be a part): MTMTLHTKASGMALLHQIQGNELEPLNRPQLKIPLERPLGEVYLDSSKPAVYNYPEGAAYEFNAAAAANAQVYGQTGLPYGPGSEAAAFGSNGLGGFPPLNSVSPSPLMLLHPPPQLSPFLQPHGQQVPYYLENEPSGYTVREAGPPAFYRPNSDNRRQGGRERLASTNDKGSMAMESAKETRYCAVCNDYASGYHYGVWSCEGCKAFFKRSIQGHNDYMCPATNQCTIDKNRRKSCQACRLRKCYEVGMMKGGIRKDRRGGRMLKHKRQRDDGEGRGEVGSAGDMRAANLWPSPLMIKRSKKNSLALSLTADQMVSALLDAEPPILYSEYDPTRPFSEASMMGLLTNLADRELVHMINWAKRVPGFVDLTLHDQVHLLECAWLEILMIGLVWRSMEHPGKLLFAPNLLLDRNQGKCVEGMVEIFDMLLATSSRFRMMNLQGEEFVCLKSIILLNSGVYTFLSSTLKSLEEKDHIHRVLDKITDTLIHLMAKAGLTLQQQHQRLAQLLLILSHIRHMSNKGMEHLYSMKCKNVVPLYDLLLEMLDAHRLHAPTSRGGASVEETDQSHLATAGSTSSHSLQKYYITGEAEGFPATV
ERb coact inh = ER-beta (human) coactivator binding inhibition. TR-FRET ER-beta LBD / SRC1-Cy5 peptide binding; receptor agonist-loaded with 1 µM estradiol. inhibition, % at 25.6 µM. Q92731. 86,000 compounds, 1.3% hits;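 active = compounds whose percent inhibition of the receptor-coactivator binding signal exceeds about 50% in the single-dose screen, limit read from the data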;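 also: 0% = receptor plus peptide wells without compound and 100% = peptide-only wells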
Smad3 FoxH1 inh = inhibitors of human Smad3 transcription factor binding. TR-FRET Smad3/Dy647-FoxH1 peptide binding, europium anti-His. AID 630. 88,000 compounds, 0.29% hits. inhibition, % at 25 µM. P84022;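 active = compounds that reduce the energy-transfer binding signal between the protein and its labelled peptide by more than half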;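 also: 0% = Smad3 plus labelled peptide maximal FRET and 100% = peptide-only background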
ERa SRC1 pot = ER-alpha (human) coactivator binding potentiation; TR-FRET ERalpha-LBD/SRC-Cy5 coactivator binding, 2 h; 100 = basal binding, no effect; 86,000 compounds, 1.3% hits; P03372; coactivator binding (% of control), % at 25.6 µM; in the data active = activity above about 200%;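 also: binding measured in presence of low estradiol as agonist stimulus; 0% = peptide alone without receptor and 100% = receptor with peptide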
An asterisk follows results filed as active; nt = no result given; [ ] = another dose, or the depositor's remark.

SMILES	ERa coact inh	ERb coact inh	Smad3 FoxH1 inh	ERa SRC1 pot
Cc1ccc(-c2n[nH]c(=S)n2C)cc1	-2	-6	-3	100
Cc1nn(CC(=O)Nc2ccc3c(c2)oc2ccccc23)c(=O)c2ccccc12	81*[fluorescence artefact?]	51*[fluorescence artefact?]	-53	106
CCCNS(=O)(=O)c1ccc(NC(=O)Cc2cccs2)cc1	-6	-1	7	111
S=c1[nH]nc(-c2cc(-c3ccco3)[nH]n2)n1-c1ccccc1	-6	-14	-11	59
CCS(=O)(=O)Nc1cc(-c2nc3cccnc3s2)ccc1C	-12	-3	-3	122
CCOC(=O)C1CCCN(C(=O)c2cc(-c3ccc(C)cc3)on2)C1 (stereo unspecified)	1	-7	2	115
c1ccc2nc(-c3nc4ccccc4o3)ccc2c1	-3	-5	7	111
CC(C)CNC(=O)c1cccc(NC(=O)c2ccc(NC(=O)c3ccco3)cc2)c1	38	21	-20	230*[fluorescence artefact?]
CC(=O)Nc1ccccc1Nc1cc(C#N)c(C#N)cc1[N+](=O)[O-]	-4	-3	1	106
CC(=O)[C@H]([C@@H](c1ccccc1)N1CCOCC1)N1CCOCC1	nt	nt	17	nt
Cc1cc(NC(=O)c2ccc(Cl)cc2)no1	-6	-6	3	118
O=C(Oc1ccc(N2C(=O)CCC2=O)cc1)c1ccco1	60*	4	-2	103
CC(C)Cn1c(N)c(C(=O)NCC2CCCO2)c2nc3ccccc3nc21 (stereo unspecified)	4	-4	7	56
CC1CCC(NC(=O)c2ccc3nc[nH]c3c2)CC1 (stereo unspecified)	-3	6	-1	70
Cc1ccc(NC2c3ncccc3C(=O)N2c2ccccc2C)cc1C (stereo unspecified)	-45	21	11	543*[fluorescence artefact?]
C[C@]1(c2ccccc2)O[C@@H]2C[C@H]3[C@@H]4CCC5=CC(=O)C=C[C@@]5(C)[C@@]4(F)[C@H](O)C[C@]3(C)[C@]2(C(=O)CO)O1	nt	nt	4	nt
O=C(NCCCN1CCOCC1)c1cc2c(=O)[nH]c3ccccc3c2s1	-5	-8	-1	224*
CCOC(=O)C1=C(C)OC(N)=C(C#N)C1c1ccoc1 (stereo unspecified)	4	2	5	106
COc1ccc(C2SCC(C(=O)NCc3ccc(F)cc3)N2C(C)=O)cc1 (stereo unspecified)	-7	7	-5	513*[fluorescence artefact?]
COC(=O)Nc1sccc1C(=O)Nc1sccc1C(=O)OC	12	6	6	201*
Cc1ccc(S(=O)(=O)c2ccc(C)cc2)cc1	0	-2	26	89
COc1ccc(C(=O)Nc2nc3cc(OC)c(OC)cc3c(=O)[nH]2)cc1	9	22	21	434*
Cc1cc2ccccc2c[n+]1CC(O)C[n+]1cc2ccccc2cc1C	nt	nt	-9	nt
Brc1ccc(-c2nc(-c3ccccn3)no2)o1	1	3	4	115
Oc1ccc(N=Cc2ccc(-c3cccs3)s2)cc1	33	62*[fluorescence artefact?]	12	34
SMILES	ERa coact inh	ERb coact inh	Smad3 FoxH1 inh	ERa SRC1 pot
Cc1cccc2[nH]c3c(=O)n(CCN4CCNCC4)cnc3c12	-11	-3	-2	114
CC(=O)Nc1ccc(OC(=O)CC2SC(=O)NC2=O)cc1 (stereo unspecified)	41	56*	-7	70
Cc1cc(C)n(-c2ccc(C(=O)Nc3nc4ccccc4s3)cc2)n1	9	18	2	208*[fluorescence artefact?]
CCCOC(=O)c1ccc(NC(=O)c2cn(CC)c3nc(C)ccc3c2=O)cc1	48	44	61*[fluorescence artefact?]	275*[fluorescence artefact?]
Cc1nnc(NC(=O)c2ccc3c(c2)C(=O)N(CCC(C)C)C3=O)s1	6	-13	-1	109
Cc1noc(C)c1COC(=O)c1cc2c3ccccc3n(C)c2s1	-80	-49	6	751*
C#CCOCCCC(=O)O	nt	nt	36	nt
COCCNS(=O)(=O)c1ccc2c(c1)C(=O)c1cc(S(=O)(=O)NCCOC)ccc1-2	-1	55*[fluorescence artefact?]	-10	78
CCCN(CCC)S(=O)(=O)c1ccc(NC(=O)Cc2cccs2)cc1	63*	48	5	79
Cc1nc2c(F)c(F)c(C(F)(F)F)c(F)c2[nH]1	0	1	-11	126
CN(C)c1nc(C(N)=O)nc(N2CCOCC2)n1	1	-11	6	116
O=C1CC(N(C(=O)c2ccco2)c2cccc(Cl)c2)C(=O)N1c1cccc(Cl)c1 (stereo unspecified)	-5	10	9	101
C[C@@H]1O[C@H](O)[C@@H](O)[C@H](O)[C@H]1O	nt	nt	10	nt
CCOC(=O)c1ccc(N2C(=O)c3n[nH]c(C)c3C2c2ccc(OC)c(OC)c2)cc1 (stereo unspecified)	1	2	9	112
CC(=O)c1c(COC(=O)c2cccnc2)nc2ccccc2[n+]1[O-]	65*[fluorescence artefact?]	57*[fluorescence artefact?]	-3	52
CC(C)CCn1cnc2c([nH]c3cccc(Cl)c32)c1=O	15	17	5	596*[fluorescence artefact?]
CCOC(=O)CCN(Cc1sccc1C)S(=O)(=O)c1ccc(F)cc1	-5	3	10	96
CCOC(=O)Cc1csc(NC(=O)CC(C)(C)C)n1	-6	2	-4	92
Cc1ccc(-n2ncc3c(=O)[nH]c(SCC(=O)N4CCOCC4)nc32)cc1	-4	-10	-6	108
O=C(CSc1n[nH]c(-c2ccc(S(=O)(=O)N3CCCCC3)cc2)n1)Nc1nccs1	50*	21	0	136
CC1CCc2cc(F)ccc2N1C(=O)C1(C)CC1(Cl)Cl (stereo unspecified)	-1	-10	-4	96
CN(c1ccc(F)cc1)S(=O)(=O)c1ccc2[nH]cc(C(=O)O)c(=O)c2c1	55*[fluorescence artefact?]	27	10	47
COc1ccc2nc(NC(=O)c3cnccn3)sc2c1	75*[fluorescence artefact?]	50	10	46
Cc1c(N2C(=O)c3ccc4c5c(ccc(c35)C2=O)CC4)c(=O)n(-c2ccccc2)n1C	95*[fluorescence artefact?]	92*[fluorescence artefact?]	43	-1
Cc1nn(CC(=O)Nc2ccc3c(c2)nc(CN2CCCC2)n3C)c(=O)c2ccccc12	70*[fluorescence artefact?]	40	4	79
SMILES	ERa coact inh	ERb coact inh	Smad3 FoxH1 inh	ERa SRC1 pot
COc1ccc2c(c1)[n+]([O-])c(/C(C)=N/NC(N)=S)c(C)[n+]2[O-]	nt	nt	66*	nt
C/C(=N\Nc1nc(C)cc(=O)[nH]1)C(=O)O	nt	nt	-10	nt
N#CC1=C(N)OC2=C(CCC/C2=C/c2ccoc2)C1c1ccoc1 (stereo unspecified)	74*	73*[fluorescence artefact?]	17	36
C/C(N)=C(/C#N)C(=O)CSc1nnc(NC(C)C)s1	97*[fluorescence artefact?]	99*[fluorescence artefact?]	17	1
O=C(CCC(=O)N1CCOCC1)Nc1nnc(C2CCCCC2)s1	-7	-13	9	108
CCc1nnc(NC(=O)C2CC(=O)N(c3ccc(C)cc3)C2)s1 (stereo unspecified)	2	2	12	92
CC1CCN(S(=O)(=O)c2ccc(NC(=O)Cn3nnc(-c4ccccc4F)n3)cc2)CC1	86*[fluorescence artefact?]	62*[fluorescence artefact?]	-6	102
CCN(CC)c1nc2ccccc2nc1-n1nc(C)cc1C	-9	-9	-2	110
CCCCN(C(=O)NC(=O)Nc1ccccc1OC)S(C)(=O)=O	-5	-3	3	110
CCN(CC)c1nc(OCCNC(=O)Nc2ccccc2)nc(N(CC)CC)n1	5	-3	0	98
COc1ccc(OC)c(N)c1	91*[fluorescence artefact?]	63*[fluorescence artefact?]	2	0
